“And” between values parts separate entries of the source, which are not always exact repeats. Equal values may be shown once. Records with an inconclusive call do not appear. Some compounds were tested as several samples or in several runs, with calls that do not always agree. The source made the active and inactive calls. Unless noted, the call rests on the fitted dose curve; in most records, active means well fitted curve in the direction sought with a large enough effect in the repeat runs; inconclusive means weak or mixed curves; inactive means no such curve, though single readings can be large; an effect the other way counts as inactive or inconclusive.
What was measured:
[1] = qHTS assay to identify small molecule agonists of the NFkB signaling pathway (AID 1159509; active means well fitted curve in the direction sought with a large enough effect in the signal ratio in the repeat runs, not every such curve was filed as active; the % refers to the signal ratio; further: series mostly up to about 61 µM; on the % scale 0 is the no-effect control and ±100 the full control effect)
In short: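 Beta-lactamase reporter assay run in quantitative high-throughput format on an NF-kB-responsive ME-180 line, with 5 hr compound treatment and a FRET-based blue/green fluorescence readout.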

[2] = qHTS assay to identify small molecule agonists of the NFkB signaling pathway - cell viability counter screen (AID 1159515; calls by dose curve; further: series mostly up to about 61 µM; on the % scale 0 is the no-effect control and ±100 the full control effect; nearly all actives have a fitted effect of over 55% in size)
In short: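 Plate 2,000 NFkB-bla ME-180 cells/well; incubate overnight. Add compounds, 5 hr at 37 C. Add FRET substrate, 1.5 hr RT. Add CellTiter-Glo, 30 min RT; read luminescence.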

[3] = qHTS assay to identify small molecule agonists of the endoplasmic reticulum stress response signaling pathway (AID 1159516; active means well fitted activation curve with a large enough effect in the signal ratio in the repeat runs, not every such curve was filed as active; the % refers to the signal ratio; further: on the % scale 0 is the no-effect control and ±100 the full control effect)
In short: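 Beta-lactamase expression from the ER stress response element in HeLa reporter cells is quantified with the LiveBLAzer B/G FRET substrate, read at 405 nm excitation after 2 hr at room temperature, following 5 hr compound treatment at 37 C.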

[4] = qHTS assay to identify small molecule agonists of the endoplasmic reticulum stress response signaling pathway - cell viability counter screen (AID 1159517; calls by dose curve; further: nearly all actives have a fitted effect of over 50% in size; further: potency means the concentration at half of the fitted maximal effect)
In short: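 Cytotoxicity of test compounds toward ESRE-bla HeLa cells was assessed after 5 hr exposure. The luminescent CellTiter-Glo signal was measured 30 min after reagent addition.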

[5] = qHTS assay to identify small molecule antagonists of the retinoid-related orphan receptor gamma (ROR-gamma) signaling pathway - cell viability counter screen (AID 1159520); further: on the % scale 0 is the no-effect control and ±100 the full control effect; nearly all actives have a fitted effect of over 50% in size
In short: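 Tet-on ROR gamma CHO cells (1,000/well) were plated 4 hr, given compounds in DMSO for 2 hr at 37 C, then induced with 1 uM final doxycycline for 16 hr. Viability was read as ATP by CellTiter-Glo luminescence after 30 min.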

[6] = biological target: Nuclear receptor ROR-gamma (Homo sapiens) (UniProt P51449); assay: qHTS assay to identify small molecule antagonists of the retinoid-related orphan receptor gamma (ROR-gamma) signaling pathway (AID 1159521; further: nearly all actives have a fitted effect of over 50% in size; further: potency means the concentration at half of the fitted maximal effect)
In short: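 RORγ antagonism is scored from reduced reporter luminescence in Tet-on CHO cells. Induction used 1 uM final doxycycline hyclate for 16 h at 37 C, following a 2 h compound exposure.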

[7] = qHTS assay to identify small molecule agonists of the AP-1 signaling pathway - cell viability counter screen (AID 1159525; calls by dose curve; further: nearly all actives have a fitted effect of over 55% in size)
In short: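 Each titration point was normalised to DMSO and tetra n-octyl ammonium bromide controls. The read was Cell Titer Glo luminescence after 30 min at RT, following 5 h compound exposure of ME-180 AP-1-bla cells at 37 °C.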

[8] = qHTS assay to identify small molecule agonists of the AP-1 signaling pathway (AID 1159526; calls by dose curve; further: on the % scale 0 is the no-effect control and ±100 the full control effect)
[9] = biological target: Retinoic acid receptor RXR-alpha (Homo sapiens) (UniProt P19793); assay: qHTS assay to identify small molecule agonists of the RXR signaling pathway (AID 1159527; calls by dose curve; further: on the % scale 0 is the no-effect control and ±100 the full control effect; nearly all actives have a fitted effect of over 35% in size)
Sequence of Retinoic acid receptor RXR-alpha (Homo sapiens) (P19793 whole entry, looked up): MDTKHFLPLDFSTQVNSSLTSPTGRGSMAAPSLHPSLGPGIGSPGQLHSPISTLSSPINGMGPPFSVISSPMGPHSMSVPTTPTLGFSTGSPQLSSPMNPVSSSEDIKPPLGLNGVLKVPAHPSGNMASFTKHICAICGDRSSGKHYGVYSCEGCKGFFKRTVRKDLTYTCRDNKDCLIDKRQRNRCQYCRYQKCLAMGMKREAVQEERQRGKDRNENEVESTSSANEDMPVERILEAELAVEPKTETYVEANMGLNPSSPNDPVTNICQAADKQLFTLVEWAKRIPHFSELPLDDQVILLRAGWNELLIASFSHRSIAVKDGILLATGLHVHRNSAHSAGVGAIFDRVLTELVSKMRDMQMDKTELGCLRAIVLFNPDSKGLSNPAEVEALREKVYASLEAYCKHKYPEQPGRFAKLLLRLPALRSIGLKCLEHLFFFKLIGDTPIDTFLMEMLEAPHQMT
In short: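 qHTS of the Tox21 10K library in GeneBLAzer RXR-alpha HEK 293T cells carrying a beta-lactamase reporter […]; 16 hr treatment, 9-cis retinoic acid as agonist control, FRET read-out.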

[10] = qHTS assay to identify small molecule agonists of the RXR signaling pathway - cell viability counter screen (AID 1159529); further: nearly all actives have a fitted effect of over 50% in size; further: potency means the concentration at half of the fitted maximal effect
In short: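 Cell viability is measured by CellTiter-Glo luminescence, 30 min at room temperature, in wells already read for beta-lactamase. Engineered HEK 293T cells (RXR-alpha-UAS-bla) are dosed 16 hr at 37 C. Tetraoctyl ammonium bromide serves as positive control.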

[11] = qHTS assay to identify small molecule antagonists of the retinoid acid receptor (RAR) signaling pathway - cell viability counter screen (AID 1159551); further: nearly all actives have a fitted effect of over 35% in size; further: potency means the concentration at half of the fitted maximal effect
In short: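 Viability of C3RL4 cells is quantified from ATP by luminescence after 6 h treatment at 37 C with compounds and 1 uM retinol.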

[12] = qHTS assay to identify small molecule antagonists of the retinoic acid receptor (RAR) signaling pathway (AID 1159552)
In short: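 Quantitative HTS in C3RL4 RARE-luciferase reporter cells. Compounds were added with 1 uM (final) retinol; luminescence was read after 6 hr.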

[13] = qHTS assay to identify small molecule agonists of the retinoic acid receptor (RAR) signaling pathway (AID 1159553); further: on the % scale 0 is the no-effect control and ±100 the full control effect
In short: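 Compounds dissolved in DMSO were pinned onto C3RL4 cells seeded the previous day, and plates were held 6 hr at 37 C. RARE-driven luciferase output was then read by luminescence.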

[14] = qHTS assay to identify small molecule antagonists of the estrogen related receptor (ERR) signaling pathway from Tox21 library - cell viability counter screen (AID 1224834); further: nearly all actives have a fitted effect of over 30% in size; further: potency means the concentration at half of the fitted maximal effect
In short: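 In this quantitative HTS format, ERR cells receive compounds in DMSO and are incubated for 17.5 h at 37 C. Live-cell protease activity is then detected with CellTiter-Fluor.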

[15] = qHTS assay to identify small molecule antagonists of the estrogen related receptor (ERR) signaling pathway - cell viability counter screen (AID 1224818)
In short: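 Cytotoxicity check run alongside the ERR antagonist screen: cells exposed to test compounds 17.5 h at 37 C, viability taken as CellTiter-Fluor fluorescence intensity.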

CCc1ccc(O)cc1
inactive: outcome [1] | outcome [2] | outcome [3] | Potency [4] | Potency [5] | Potency [6] | Potency [7] | Potency [8] | Potency [9] | Potency [10] | Potency [11] | Potency [12] | Potency [13] | Potency [14]

Cc1cc(O)cc(C)c1Cl
inactive: outcome [1] | outcome [2] | outcome [3] | Potency [4] | Potency [5] | Potency [6] | Potency [7] | Potency [8] | Potency [9] | Potency [10] | Potency [11] | Potency [12] | Potency [13] | Potency [14]

Cc1ccc(N)c(S(=O)(=O)O)c1
inactive: outcome [1] | outcome [2] | outcome [3] | Potency [4] | Potency [5] | Potency [6] | Potency [7] | Potency [8] | Potency [9] | Potency [10] | Potency [11] | Potency [12] | Potency [13] | Potency [14]

CCC(C)C=O (stereo not drawn)
inactive: outcome [1] | outcome [2] | outcome [3] | Potency [4] | Potency [5] | Potency [6] | Potency [7] | Potency [8] | Potency [9] | Potency [10] | Potency [11] | Potency [12] | Potency [13] | Potency [14]

CCCCCC/C=C/CCCCCCCC(=O)O
inactive: outcome [1] | outcome [2] | outcome [3] | Potency [4] | Potency [5] | Potency [6] | Potency [7] | Potency [8] | Potency [9] | Potency [10] | Potency [11] | Potency [12] | Potency [13] | Potency [14]

CC(C)(N=C=O)c1cccc(C(C)(C)N=C=O)c1
inactive: outcome [1] | outcome [2] | outcome [3] | Potency [4] | Potency [5] | Potency [6] | Potency [7] | Potency [8] | Potency [9] | Potency [10] | Potency [12] | Potency [13] | Potency [14]

Clc1cc(Cl)c(Cl)cc1Cl
inactive: outcome [1] | outcome [2] | outcome [3] | Potency [4] | Potency [5] | Potency [6] | Potency [7] | Potency [8] | Potency [9] | Potency [10] | Potency [12] | Potency [13] | Potency [14]

NC(=O)NNc1ccccc1
inactive: outcome [1] | outcome [2] | outcome [3] | Potency [4] | Potency [5] | Potency [6] | Potency [7] | Potency [8] | Potency [9] | Potency [10] | Potency [12] | Potency [13] | Potency [14]

OC[C@@H](O)[C@@H](O)[C@H](O)[C@@H](O)CO
inactive: outcome [1] | outcome [2] | outcome [3] | Potency [4] | Potency [5] | Potency [6] | Potency [7] | Potency [8] | Potency [9] | Potency [10] | Potency [12] | Potency [13] | Potency [14]

CC1(C)CC(N=C=O)CC(C)(CN=C=O)C1 (stereo not drawn)
inactive: outcome [1] | outcome [2] | outcome [3] | Potency [4] | Potency [5] | Potency [6] | Potency [7] | Potency [8] | Potency [9] | Potency [10] | Potency [12] | Potency [13] | Potency [14]

CC[Si](OC(C)=O)(OC(C)=O)OC(C)=O
inactive: outcome [1] | outcome [2] | outcome [3] | Potency [4] | Potency [5] | Potency [6] | Potency [7] | Potency [8] | Potency [9] | Potency [10] | Potency [11] | Potency [14]

CCCCCCCCCCC=CC1CC(=O)OC1=O (stereo not drawn)
54.8 µM (active) and inactive: Potency [6]
inactive: outcome [1] | outcome [2] | outcome [3] | Potency [4] | Potency [5] | Potency [7] | Potency [8] | Potency [9] | Potency [10] | Potency [14]

CCCCCCCCCCCCN
inactive and 68.6 µM (active): Potency [11]
inactive and 7.7 µM (active): Potency [14]
inactive: outcome [1] | outcome [2] | outcome [3] | Potency [5] | Potency [6] | Potency [7] | Potency [8] | Potency [9]
active: Potency [4] 11.1 µM and 21.9 µM and 19.8 µM
21.9 µM (active) and inactive: Potency [10]

NCCNCCNCCNCCN
inactive: outcome [1] | outcome [2] | outcome [3] | activity change, negative = cytotoxicity [4] 18.7% [at 6.95 µM] | Potency [5] | Potency [6] | Potency [7] | Potency [8] | Potency [9] | Potency [10] | Potency [14]

NCCc1ccc(O)c(O)c1
inactive: outcome [1] | outcome [2] | outcome [3] | Potency [4] | Potency [5] | Potency [6] | Potency [7] | Potency [8] | Potency [9] | Potency [10] | Potency [11] | outcome [15]
54.6 µM (active) and inactive: Potency [14]

COC(=O)c1ccccc1O
43.8 µM (active) and inactive: Potency [10]
inactive: outcome [1] | outcome [2] | outcome [3] | Potency [4] | Potency [5] | Potency [6] | Potency [7] | Potency [8] | Potency [11] | Potency [12] | Potency [13] | Potency [14]

Cc1ccc(C)c(C)c1
inactive: outcome [1] | outcome [2] | outcome [3] | Potency [4] | Potency [5] | Potency [6] | Potency [7] | Potency [8] | Potency [9] | Potency [10] | Potency [12] | Potency [13] | Potency [14]

OCC1CCCO1 (stereo not drawn)
inactive: outcome [1] | outcome [2] | outcome [3] | Potency [4] | Potency [5] | Potency [6] | Potency [7] | Potency [8] | Potency [10] | Potency [11] | Potency [12] | Potency [13] | Potency [14]

— PubChem BioAssay (Tox21)
